Tau FP inhib: qHTS for Inhibitors of Tau Fibril Formation, Fluorescence Polarization. Microtubule-associated protein tau (Homo sapiens), P10636. K18 P301L tau heparin fibrillization, Alexa594 FP, 6 h. Potency, µM (doses to about 57.7 µM), hits mostly inhibitors. hit rate 0.39% among 280,000. AID 1468, 2008; also: nearly all actives have a fitted effect of over 55% in size
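Human tau K18 […] P301L fragment, 15 uM unlabeled plus 0.24 uM Alexa 594-labeled tau (final), with compound and 20 uM heparin in 100 mM sodium acetate pH 7; 6 hr at 37 C, then Alexa 594 FP read.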
Tau fluor counter: Counterscreen qHTS for Inhibitors of Tau Fibril Formation, Fluorescence Polarization. Potency, µM (series often up to 57.7 µM). tau K18 P301L Alexa594 fluorescence, heparin fibrillization. AID 1463, 2008. hit rate 0.93% among 280,000; also: nearly all actives have a fitted effect of over 55% in size
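Human tau K18 P301L (15 uM unlabeled, 0.24 uM Alexa 594-labeled) in 100 mM sodium acetate pH 7 with 20 uM heparin, 6 hr at 37 C. ThT 30 uM added, 1 hr ambient; Alexa 594 FP and total fluorescence read at 555/632 nm.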
Tau ThT inhib: qHTS for Inhibitors of Tau Fibril Formation, Thioflavin T Binding; Potency, µM (doses to about 57.4 µM), usual class: inhibitors; hit rate 2.1% among 270,000; recombinant tau K18 P301L, heparin-induced fibrillization, ThT fluorescence; Microtubule-associated protein tau (Homo sapiens), P10636; also: nearly all actives have a fitted effect of over 55% in size
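Using a mix of unlabeled (15 uM) and Alexa 594-labeled (0.24 uM) tau K18 P301L, heparin-triggered fibrillization over 6 hr at 37 C was scored by ThT fluorescence.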
TRb SRC2 PPI: qHTS for Inhibitors of the Interaction of Thyroid Hormone Receptor and Steroid Receptor Coregulator 2; TRbeta-SRC2 peptide binding, fluorescence polarization; receptor liganded with 1 µM T3; Potency, µM (doses to about 106 µM), hits mostly inhibitors; AID 1469, 2008; hit rate 0.065% among 280,000; also: nearly all actives have a fitted effect of over 50% in size
Target sequence (P10828 whole entry, looked up): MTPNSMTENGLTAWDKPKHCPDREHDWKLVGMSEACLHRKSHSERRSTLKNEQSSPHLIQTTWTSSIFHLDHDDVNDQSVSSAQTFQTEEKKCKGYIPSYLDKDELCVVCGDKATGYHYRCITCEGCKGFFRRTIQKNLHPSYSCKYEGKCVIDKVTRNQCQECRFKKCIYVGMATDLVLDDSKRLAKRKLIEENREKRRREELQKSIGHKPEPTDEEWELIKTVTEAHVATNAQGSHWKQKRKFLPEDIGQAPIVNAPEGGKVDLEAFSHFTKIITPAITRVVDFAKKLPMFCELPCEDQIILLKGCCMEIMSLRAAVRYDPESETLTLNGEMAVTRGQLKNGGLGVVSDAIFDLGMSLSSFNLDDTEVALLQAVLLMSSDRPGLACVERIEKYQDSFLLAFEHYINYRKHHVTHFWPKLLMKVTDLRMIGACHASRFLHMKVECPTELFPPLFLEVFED
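Quantitative HTS by FP: 0.6 uM TRb LBD, 20 nM labeled SRC2 20-mer, 1 uM T3, 5% DMSO; 5 hr ambient incubation; % activity per concentration and potencies from concentration series.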
TexasRed fluor: Total Fluorescence Counterscreen for Inhibitors of the Interaction of Thyroid Hormone Receptor and Steroid Receptor Coregulator 2; hit rate 0.29% among 280,000; AID 1479, 2009; Potency, µM (series often up to 106 µM); TRb/SRC2 Texas Red total fluorescence interference; active = well fitted curve in either direction with a large enough effect; inconclusive = small, poorly fitted or top-dose-only effect
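Flags fluorescent or light-absorbing compounds by total fluorescence, S + 2P, at 555 nm excitation and 632 nm emission. Mixture: 20 nM Texas Red SRC2 peptide, 0.6 uM human TRb LBD, 1 uM T3, 5% DMSO; compound exposure 5 h at ambient temperature.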
Large screens that a line does not name were inactive; [ ] = dose if it differs, or a comment. Shown are actives, neighbours in structure and some others; about 3% of the full set was active somewhere. Unless noted, calls follow the shape of the dose curve; as a rule, active = well fitted curve in the direction sought with a large enough effect; inconclusive = small, poorly fitted or top-dose-only effect, or another doubt; inactive = no such curve, though single readings can be large; an effect the other way counts as inactive or inconclusive.

Cc1cccc(OCC(=O)Nc2ccc3nc(Nc4cccc(Cl)c4)cc(C)c3c2)c1	Tau fluor counter inconclusive, Tau ThT inhib inconclusive, TexasRed fluor inconclusive
CCCc1cc(=O)oc2cc(C)c3c(-c4cccc(OC)c4)coc3c12	Tau ThT inhib inconclusive
Cc1cc(N2CCOCC2)nc2ccc(NC(=S)N3CCCCC3C)cc12 (configuration not stated)	Tau fluor counter 16µM[quencher], Tau ThT inhib 11µM
CC(=O)c1cc2c(cc1NC(=O)c1c(C)nn(-c3ccc(C)cc3)c1-n1cccc1)OCO2	none
COc1cccc2cc(C(=O)Nc3ccc(CC(=O)O)cc3)c(=O)oc12	Tau ThT inhib inconclusive
Cc1cc([N+](=O)[O-])ccc1-c1ccc(C2Nc3ccccc3C(=O)N2O)o1 (configuration not stated)	Tau fluor counter inconclusive, Tau ThT inhib 14µM
COc1cccc(CNC(=O)CCc2c(C)nc3c(c(C)nn3-c3ccc(C)c(C)c3)c2C)c1	Tau fluor counter inconclusive
COn1c(SCc2ccc(C)cc2C)nc2ccccc2c1=O	Tau ThT inhib inconclusive
COCCNC(=O)CSc1nc(-c2ccc(F)cc2)[nH]c1-c1ccc(Cl)cc1	Tau FP inhib inconclusive, Tau fluor counter inconclusive
CCn1c(CSc2n[nH]c(N)n2)nc2cc(C(=O)O)ccc21	TRb SRC2 PPI 28.2µM, TexasRed fluor 35.5µM[fluorescent]
COc1ccc(OC)c(C2CC(=O)N3CN(c4cccc(Cl)c4)CSC3=C2C#N)c1 (configuration not stated)	Tau FP inhib inconclusive, Tau fluor counter inconclusive, Tau ThT inhib 28µM
CCOC(=O)C1=C(C)Nc2sc(C(=O)c3ccc(OC)cc3)c(N)c2C1c1ccc(C(=O)OC)cc1 (configuration not stated)	Tau fluor counter 5.01µM[quencher]
Cc1c(NC(=O)/C(C#N)=C/c2ccc(-c3cc(Cl)ccc3Cl)o2)c(=O)n(-c2ccccc2)n1C	Tau FP inhib inconclusive, Tau ThT inhib inconclusive
CCOC(=O)c1ccccc1NC(=O)N1CCC(CN2CCOCC2)CC1	none
COC(=O)c1sccc1S(=O)(=O)N(CC(=O)NCc1ccc(C)cc1)c1ccc(C)c(C)c1	none
COc1ccc(OC)c(CNC(=O)c2ccc(Sc3ccc(Cl)cc3)c(NC(C)=O)c2)c1	none
Nc1nc(=S)c2ncn(C3OC(CO)C(O)C3O)c2[nH]1 (configuration not stated)	Tau FP inhib inconclusive, Tau fluor counter inconclusive, Tau ThT inhib 11µM
COC(=O)c1ccc(C(NC(=O)OCc2ccccc2)/C(C)=C/[C@@H](C)C(=O)NCc2nn(-c3ccccc3)nc2C)cc1 (some centres not stated)	none
CS(=O)(=O)n1nc(-c2ccc(Cl)cc2)nc1N	none
COc1cc(/C=N/NC(=O)c2ccc3nc[nH]c3c2)ccc1O	none (no result: Tau ThT inhib)
Cc1ccc(-n2nc(CO)c(C(=O)NCCCc3ccccc3)n2)cc1	none
Cc1cn2c(=O)c(S(=O)(=O)NC(C)c3ccccc3)c(C)nc2s1 (configuration not stated)	none
COc1ccc(CC(=O)Nc2ccc3nc(N4CCCCC4)cc(C)c3c2)cc1	Tau fluor counter 13µM[quencher], Tau ThT inhib inconclusive
O=C1CCCC/C=C/CCCCCCCCCO1	none (no result: Tau FP inhib, Tau fluor counter, Tau ThT inhib)
CC(=O)c1sc2nc(-c3ccco3)ccc2c1N	Tau fluor counter inconclusive, Tau ThT inhib 7.1µM, TexasRed fluor inconclusive
COc1ccc(/C=N/NC(=O)c2nn(-c3ccccc3)c(=O)c3c(N)scc23)cc1	Tau FP inhib inconclusive, Tau fluor counter inconclusive, Tau ThT inhib 14µM

Source: PubChem (National Center for Advancing Translational Sciences (NCATS))
